Each structure is given as a SMILES string. The source made the active and inactive calls. Rule for the calls: active = hit-call score of the fitted dose curve at least 0.9, where 1 is the maximum; inactive = score below 0.9.

As usually defined, the AC50 is the concentration at which the activity in the assay is half-maximal.

Read-out in assay [1]: Vascular cell adhesion molecule 1 (VCAM1), VCAM1 (gene 7412)
The experiment in a line: BSK_4H_VCAM1: BioMAP Diversity Plus: 4H Assay for Vascular cell adhesion molecule 1 (VCAM1) Biomarker Activity (AID 2283033).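 For outcome: cell-surface VCAM-1 protein measured by ELISA.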 Particulars: primary human endothelial cells (HUVEC); actives raise or lower the signal. The method, boiled down: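 In this human endothelial (HUVEC) system, biomarker ELISA was run 24 h after compound addition, and total protein in parallel wells was assessed by SRB at 560 nm; DMSO served as negative control.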

Read-out in assay [2]: Interferon-gamma inducible Protein 10 (IP10), CXCL10 (gene 3627)
Put plainly: BSK_BE3C_IP10: BioMAP Diversity Plus: BE3C Assay for Interferon-gamma inducible Protein 10 (IP10) Biomarker Activity (AID 2283034). Particulars: primary human bronchial epithelial cells; actives raise or lower the signal. In short, it runs like this: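 BE3C cells (human bronchial epithelial, primary); 24 h exposure; ELISA for IP-10; DMSO-referenced bidirectional fit.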

Read-out in assay [3]: Monokine induced gamma interferon (MIG), CXCL9 (gene 4283)
The experiment in a line: BSK_BE3C_MIG: BioMAP Diversity Plus: BE3C Assay for Monokine induced gamma interferon (MIG) Biomarker Activity (AID 2283035).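 Note: MIG protein measured by ELISA in BE3C cultures after 24 h of dosing.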 To be noted: primary human bronchial epithelial cells; actives raise or lower the signal. The method, boiled down: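 hu bronchial epithelial 1° cells, 24 h cpd; MIG by ELISA; bidirectional fit, DMSO = baseline.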

Read-out in assay [4]: Transforming growth factor beta 1 (TGFb1), TGFB1 (gene 7040)
Put plainly: BSK_BE3C_TGFb1: BioMAP Diversity Plus: BE3C Assay for Transforming growth factor beta 1 (TGFb1) Biomarker Activity (AID 2283036;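 note: TGF-b1 protein level measured by ELISA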). Particulars: primary human bronchial epithelial cells; actives raise or lower the signal. In short, it runs like this: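 TGF-b1 measured via ELISA, 24 h after chemical dosing of human bronchial epithelial cells (BE3C). Overt cytotoxicity assessed in parallel by SRB (0.1%, TCA-fixed, 560 nm); analysis bidirectional relative to DMSO.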

Read-out in assay [5]: Plasminogen activator inhibitor-1 (PAI1), SERPINE1 (gene 5054)
The experiment in a line: BSK_BE3C_PAI1: BioMAP Diversity Plus: BE3C Assay for Plasminogen activator inhibitor-1 (PAI1) Biomarker Activity (AID 2283037). Particulars: primary human bronchial epithelial cells; actives raise or lower the signal. The method, boiled down: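 In this multiplexed primary-cell system, bronchial epithelial cells receive test chemical and are sampled at 24 h. PAI-1 is read by ELISA, with DMSO serving as negative control for bidirectional fitting.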

Read-out in assay [6]: urokinase plasminogen activator (uPA), PLAU (gene 5328)
Put plainly: BSK_BE3C_uPA: BioMAP Diversity Plus: BE3C Assay for urokinase plasminogen activator (uPA) Biomarker Activity (AID 2283038).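 Note: uPA protein level quantified by ELISA in cell cultures; uPA read one day after compound addition.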 Particulars: primary human bronchial epithelial cells; actives raise or lower the signal. In short, it runs like this: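 Human primary bronchial epithelial cells were exposed to chemical for 24 h, then uPA levels were measured by ELISA. Responses were fitted bidirectionally against DMSO as negative control and baseline. Parallel SRB staining of total protein gauged overt cytotoxicity.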

Read-out in assay [7]: Urokinase-type plasminogen activator receptor (uPAR), PLAUR (gene 5329)
Put plainly: BSK_BE3C_uPAR: BioMAP Diversity Plus: BE3C Assay for Urokinase-type plasminogen activator receptor (uPAR) Biomarker Activity (AID 2283039).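 Note: cells exposed to compound for one day before measurement.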 To be noted: primary human bronchial epithelial cells; actives raise or lower the signal. The method, boiled down:
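Chemically treated human bronchial epithelial cells (lung primary) are assayed for uPAR by ELISA after 24 h, with data fitted in both directions using DMSO as negative control.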

Read-out in assay [8]: Interleukin-6 (IL6), IL6 (gene 3569)
Put plainly: BSK_CASM3C_IL6: BioMAP Diversity Plus: CASM3C Assay for Interleukin-6 (IL6) Biomarker Activity for (AID 2283040). To be noted: primary human coronary artery smooth muscle cells; actives raise or lower the signal.

Read-out in assay [9]: Tissue plasminogen activator (tPA), PLAT (gene 5327)
The experiment in a line: BSK_BE3C_tPA: BioMAP Diversity Plus: BE3C Assay for Tissue plasminogen activator (tPA) Biomarker Activity (AID 2283041).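 For outcome: tPA level quantified by ELISA one day after compound addition.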 Particulars: primary human bronchial epithelial cells; actives raise or lower the signal. The method, boiled down: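 Using human lung primary bronchial epithelial cells, tPA was measured by ELISA 24 h after dosing; data fitted relative to DMSO.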

Read-out in assay [10]: Interleukin-8 (IL8), CXCL8 (gene 3576)
The experiment in a line: BSK_CASM3C_IL8: BioMAP Diversity Plus: CASM3C Assay for Interleukin-8 (IL8) Biomarker Activity (AID 2283042).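 Note: IL-8 protein level quantified by ELISA.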 To be noted: primary human coronary artery smooth muscle cells; actives raise or lower the signal.

Read-out in assay [11]: Human Leukocyte Antigen - DR isotype (HLADR), HLA-DRA (gene 3122)
The experiment in a line: BSK_CASM3C_HLADR: BioMAP Diversity Plus: CASM3C Assay for Human Leukocyte Antigen - DR isotype (HLADR) Biomarker Activity (AID 2283043).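 Note: cell-surface HLA-DR protein level quantified by ELISA.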 To be noted: primary human coronary artery smooth muscle cells; actives raise or lower the signal.

Read-out in assay [12]: Macrophage colony-stimulating factor (MCSF), CSF1 (gene 1435)
Put plainly: BSK_CASM3C_MCSF: BioMAP Diversity Plus: CASM3C Assay for Macrophage colony-stimulating factor (MCSF) Biomarker Activity (AID 2283044).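 Note: M-CSF protein amount quantified by ELISA after 24 h exposure.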 Particulars: primary human coronary artery smooth muscle cells; actives raise or lower the signal.

Read-out in assay [13]: Low-density lipoprotein receptor (LDLR), LDLR (gene 3949)
The experiment in a line: BSK_CASM3C_LDLR: BioMAP Diversity Plus: CASM3C Assay for Low-density lipoprotein receptor (LDLR) Biomarker Activity (AID 2283045).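 Note: LDLR protein level on the cell surface quantified by ELISA.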 Particulars: primary human coronary artery smooth muscle cells; actives raise or lower the signal.

Read-out in assay [14]: Monocyte Chemoattractant Protein-1 (MCP1), CCL2 (gene 6347)
Put plainly: BSK_CASM3C_MCP1: BioMAP Diversity Plus: CASM3C Assay for Monocyte Chemoattractant Protein-1 (MCP1) Biomarker Activity (AID 2283046).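 Note: MCP-1 level quantified by ELISA 24 h after dosing.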 To be noted: primary human coronary artery smooth muscle cells; actives raise or lower the signal.

The nature of assay [15]: BSK_CASM3C_Proliferation: Cell Proliferation Assessment in the BioMAP Diversity Plus: CASM3C Assay (AID 2283047).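 Note: sulforhodamine B total protein stain as relative cell number at 560 nm; sub-confluent cells exposed 48 h before staining; fitted both ways against DMSO so gain or loss of cell number.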 Particulars: primary human coronary artery smooth muscle cells.
Read-out in assay [16]: Monokine induced gamma interferon (MIG), CXCL9 (gene 4283)
The experiment in a line: BSK_CASM3C_MIG: BioMAP Diversity Plus: CASM3C Assay for Monokine induced gamma interferon (MIG) Biomarker Activity (AID 2283048). Particulars: primary human coronary artery smooth muscle cells; actives raise or lower the signal.

Read-out in assay [17]: serum amyloid A (SAA), SAA1 (gene 6288)
Put plainly: BSK_CASM3C_SAA: BioMAP Diversity Plus: CASM3C Assay for serum amyloid A (SAA) Biomarker Activity (AID 2283049).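 Note: SAA protein level quantified by ELISA.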 To be noted: primary human coronary artery smooth muscle cells; actives raise or lower the signal.

The nature of assay [18]: BSK_CASM3C_SRB: Viability Assessment in the BioMAP Diversity Plus: CASM3C Assay (AID 2283050).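 Note: total protein by SRB staining as cytotoxicity measure in parallel cultures.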 Particulars: primary human coronary artery smooth muscle cells.
Read-out in assay [19]: Thrombomodulin, THBD (gene 7056)
Put plainly: BSK_CASM3C_Thrombomodulin: BioMAP Diversity Plus: CASM3C Assay for Thrombomodulin Biomarker Activity (AID 2283051).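 Note: thrombomodulin protein level measured by ELISA 24 h after dosing.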 Particulars: primary human coronary artery smooth muscle cells; actives raise or lower the signal.

Read-out in assay [20]: Tissue Factor, F3 (gene 2152)
Put plainly: BSK_CASM3C_TissueFactor: BioMAP Diversity Plus: CASM3C Assay for Tissue Factor Biomarker Activity (AID 2283052).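 Note: cell surface tissue factor protein level read by ELISA.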 Particulars: primary human coronary artery smooth muscle cells; actives raise or lower the signal.

With `BrC1CCC(Br)C(Br)CCC(Br)C(Br)CCC1Br` (stereo not given), the AC50 was 2.95 µM (active) in assay [1], 1.55 µM (active) in assay [2] and 0.11 µM (active) in assay [15]. For the same molecule, the result in [3], in assay [4], in assay [5], in assay [6], in [7] and in assay [8] was inactive. The result in assay [9], in assay [10], in assay [11], in [12], in [13] and in assay [14] was inactive. Moreover, the outcome in assay [16], in assay [17], in [18], in [19] and in [20] was inactive.
`CCn1c2ccccc2c2cc(N)ccc21`: the result in [1], in assay [2], in assay [3], in [4], in [6] and in [7] was inactive. In addition, the outcome in [8], in [10], in [11], in assay [13], in assay [14] and in assay [15] was inactive. Also, the outcome in [16], in assay [17], in [18] and in [20] was inactive. The concentration at half-maximal activity (AC50) in [5] was 3.97 µM (active); in assay [9], 3.97 µM (active); in assay [12] it was 0.426 µM (active); in assay [19], 2.7 µM (active).
As for `CCc1c(C)cc(N)c(CC)c1N`, the outcome in assay [1], in assay [2], in [3], in [4], in assay [5] and in assay [6] was inactive. Further, the result in assay [7], in [8], in assay [9], in assay [10], in [11] and in assay [12] was inactive. For the same molecule, the result in assay [13], in [14], in [15], in [16], in [17] and in [18] was inactive. The outcome in [19] and in [20] was inactive.
In the case of `C#C[C@]1(O)CC[C@H]2[C@@H]3CCC4=Cc5oncc5C[C@]4(C)[C@H]3CC[C@@]21C`, the AC50 is 30.1 µM (active) in [1]; 31.2 µM (active) in assay [2]; 33.9 µM (active) in assay [13]; 0.92 µM (active) in assay [14]; 3.97 µM (active) in assay [15]; 20 µM (active) in assay [18]. The outcome in assay [3], in [4], in assay [5], in assay [6], in assay [7] and in [8] was inactive. The result in assay [9], in assay [10], in [11], in assay [12], in assay [16] and in [17] was inactive. The result in assay [19] and in assay [20] was inactive.
As for `O=C(O)c1cn(-c2ccc(F)cc2)c2cc(N3CCNCC3)c(F)cc2c1=O`, the result in [1], in assay [2], in [3], in assay [4], in assay [5] and in assay [6] was inactive. Moreover, the result in [7], in assay [8], in assay [9], in [10], in assay [11] and in [12] was inactive. Moreover, the result in assay [13], in assay [14], in [15], in assay [16], in [17] and in assay [18] was inactive. Moreover, the result in [19] and in assay [20] was inactive.
Consider `CCCCCCCCC=O`, for which the outcome in assay [1], in [2], in [3], in assay [4], in assay [5] and in assay [6] was inactive. In addition, the outcome in assay [7], in assay [8], in [9], in assay [10], in assay [11] and in [12] was inactive. For the same molecule, the result in assay [13], in assay [14], in [15], in assay [16], in assay [17] and in assay [18] was inactive. In addition, the result in assay [19] and in assay [20] was inactive.
